In PubChem BioAssay AID1159580 (chemical genetic matrix, 2015):
Where “and” joins values, the source holds several entries; their conditions need not be identical. Identical values can stand only once. In all, about 5,500 compounds went through this assay and about 2,000 (36%) were called active. Another 18% or so got no clear call; they are omitted. Rule as the data show it: active = normalized growth mostly below about 0.91 (no sharp cut-off); inconclusive = no clear call, values can overlap the other calls; inactive = mostly above about 0.92. The list shows a part of the results.

Experiment: chemical genetic growth profiling, strain panel (AID 1159580);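 also: tested at 20 µM; growth read once vehicle control cultures reached saturation at 30 °C; 1 = growth at the plate median or of vehicle wells; lower values mean less growth of the strain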
Conditions: S. cerevisiae deletion strains, growth OD

Measured: normalized growth

CCCC(=O)O[C@]1(C(=O)CO)CCC2[C@@H]3CCC4=CC(=O)CC[C@]4(C)C3[C@@H](O)C[C@@]21C (stereo not given in full)
inactive: locus YAL013W, strain DEP1, stronger effect = lower value 1.01 | locus YAL021C, strain ccr4, stronger effect = lower value 0.997 | locus YAL026C, strain drs2, stronger effect = lower value 1.02 | locus YAL030W, strain snc1, stronger effect = lower value 1 | locus YBL061C, strain skt5, stronger effect = lower value 1 | locus YBR009C, strain hhf1, stronger effect = lower value 1 | locus YBR021W, strain FUR4, stronger effect = lower value 1.02 | locus YBR023C, strain chs3, stronger effect = lower value 1 | locus YBR171W, strain sec66, stronger effect = lower value 1.01 | locus YBR229C, strain ROT2, stronger effect = lower value 1.02 | locus YBR231C, strain swc5, stronger effect = lower value 1 | locus YBR279W, strain paf1, stronger effect = lower value 0.996 | locus YCL011C, strain gbp2, stronger effect = lower value 1.01 | locus YCL016C, strain dcc1, stronger effect = lower value 1.01 | locus YCL029C, strain bik1, stronger effect = lower value 0.983 | locus YCL061C, strain MRC1, stronger effect = lower value 1 | locus YCL069W, strain vba3, stronger effect = lower value 1 | locus YCR088W, strain abp1, stronger effect = lower value 1.01 | locus YDL005C, strain med2, stronger effect = lower value 1.01 | locus YDL035C, strain GPR1, stronger effect = lower value 0.997 | locus YDL040C, strain nat1, stronger effect = lower value 1.01 | locus YDL074C, strain BRE1, stronger effect = lower value 1.01 | locus YDL101C, strain DUN1, stronger effect = lower value 1.01 | locus YDL134C, strain PPH21, stronger effect = lower value 1.01 | locus YDL185W, strain tfp1, stronger effect = lower value 0.965 | locus YDL192W, strain arf1, stronger effect = lower value 0.98 | locus YDR001C, strain nth1, stronger effect = lower value 1.01 | locus YDR069C, strain doa4, stronger effect = lower value 1.01 | locus YDR101C, strain arx1, stronger effect = lower value 1.01 | locus YDR137W, strain rgp1, stronger effect = lower value 1.01 | locus YDR150W, strain NUM1, stronger effect = lower value 1.01 | locus YDR159W, strain sac3, stronger effect = lower value 0.998 | locus YDR162C, strain NBP2, stronger effect = lower value 0.991 | locus YDR195W, strain ref2 0.99 | locus YDR297W, strain sur2, stronger effect = lower value 1.01 | locus YDR318W, strain mcm21, stronger effect = lower value 1 | locus YDR334W, strain swr1, stronger effect = lower value 1.02 | locus YDR335W, strain msn5, stronger effect = lower value 1 | locus YDR388W, stronger effect = lower value 0.976 | locus YDR392W, strain spt3, stronger effect = lower value 1.01 | locus YDR502C, strain sam2, stronger effect = lower value 0.981 | locus YEL003W, strain gim4, stronger effect = lower value 1.01 | locus YEL037C, strain rad23, stronger effect = lower value 1 | locus YEL061C, strain CIN8 (second series), stronger effect = lower value 1.01 | locus YEL061C, strain CIN8, stronger effect = lower value 1 | locus YER015W, strain faa2, stronger effect = lower value 1.01 | locus YER016W, strain bim1, stronger effect = lower value 1.01 | locus YER110C, stronger effect = lower value 0.946 | locus YER111C, strain swi4, stronger effect = lower value 1.01 | locus YER155C, strain BEM2 (second series), stronger effect = lower value 1.01 | locus YER155C, strain BEM2, stronger effect = lower value 1.02 | locus YER167W, strain BCK2, stronger effect = lower value 1.01 | locus YFR010W, strain ubp6, stronger effect = lower value 1.01 | locus YGL078C, strain dbp3, stronger effect = lower value 0.978 | locus YGL086W, strain mad1, stronger effect = lower value 0.99 | locus YGL167C, strain pmr1, stronger effect = lower value 1.01 | locus YGL173C, strain kem1, stronger effect = lower value 1 | locus YGL227W, strain vid30, stronger effect = lower value 1.02 | locus YGL240W, strain doc1, stronger effect = lower value 1.01 | locus YGL248W, strain PDE1, stronger effect = lower value 1.02 | locus YGL253W, strain hxk2, stronger effect = lower value 1.01 | locus YGR135W, strain pre9, stronger effect = lower value 0.939 | locus YGR229C, strain SMI1, stronger effect = lower value 0.987 | locus YGR252W, strain gcn5, stronger effect = lower value 0.94 | locus YHR013C, strain ard1, stronger effect = lower value 1.01 | locus YHR027C, strain rpn1, stronger effect = lower value 1 | locus YHR030C, strain SLT2, stronger effect = lower value 1.01 and 1.04 | locus YHR079C, strain IRE1 (second series), stronger effect = lower value 0.997 | locus YHR079C, strain IRE1, stronger effect = lower value 1.05 | locus YHR094C, strain hxt1, stronger effect = lower value 0.984 | locus YHR129C, strain ARP1, stronger effect = lower value 1.01 | locus YHR142W, strain chs7, stronger effect = lower value 1.02 | locus YHR200W, strain rpn10, stronger effect = lower value 0.994 | locus YIL066C, strain RNR3, stronger effect = lower value 1.02 | locus YIL073C, strain SPO22, stronger effect = lower value 0.867 | locus YIL125W, strain kgd1, stronger effect = lower value 0.994 | locus YIR030C, strain dcg1, stronger effect = lower value 0.994 | locus YJL092W, strain hpr5, stronger effect = lower value 1.01 | locus YJL095W, strain BCK1 (second series), stronger effect = lower value 1 | locus YJL095W, strain BCK1, stronger effect = lower value 1.01 and 1.05 | locus YJL115W, strain asf1, stronger effect = lower value 1.02 | locus YJL129C, strain trk1, stronger effect = lower value 1.01 | locus YJL134W, strain LCB3, stronger effect = lower value 1.01 | locus YJL154C, strain vps35, stronger effect = lower value 1.01 | locus YJL164C, strain tpk1, stronger effect = lower value 1.01 | locus YJL166W, strain qcr8, stronger effect = lower value 1.01 | locus YJL168C, strain set2, stronger effect = lower value 0.976 | locus YJL187C, strain SWE1 (second series), stronger effect = lower value 1.01 | locus YJL187C, strain SWE1, stronger effect = lower value 1 | locus YJR043C, strain POL32, stronger effect = lower value 0.992
